# Results published in PubChem BioAssay.
# For part of these data: Entries with a potency or affinity are not part of this list. Activity calls are given as the source filed them.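 Rule for the calls, unless noted: active = earlier screen potentiator hit that boosts the TRPC4 ion channel at some dose, with a dose response; inactive = no potentiation, no dose response, or not a prior hit.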
# Experiments:
# [1] = tested on: TRPC4 beta (transient receptor potential cation channel C4), mouse; assay: TRPC4 cation channel opening, retest – cell-based, Fluo4 calcium, HEK293 TRPC4beta/mu-opioid, duplicates, 10 µM, confirmation (AID 2426;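 active = fluorescence ratio normalized to control raised more than 50% in primary screen plus both repeat runs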); details: Fluo4 calcium fluorescence, at 10 µM; stronger effect = higher value
# [2] = tested on: transient receptor potential cation channel C4 beta (TRPC4), mouse; assay: TRPC4 cation channel opening, second retest – cell-based, second round, Fluo4, HEK293 TRPC4beta/mu-opioid, 1 µM, confirmation (AID 2461;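 active = primary screen active and over 50% activation in each of two duplicate runs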); details: Fluo4 calcium fluorescence, at 1 µM; stronger effect = higher value
# [3] = tested on: TRPC4 (transient receptor potential cation channel C4 beta), mouse; assay: potentiation of DAMGO EC20 TRPC4 response – cell-based, second round, Fluo-4, HEK293 TRPC4beta/mu-opioid, 1 µM, confirmation (AID 2554;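 active = primary screen hit whose fluorescence ratio, in both repeats, exceeds the weak agonist control mean by 3 SD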); details: DAMGO EC20, Fluo-4 calcium flux, at 1 µM; stronger effect = higher value
# [4] = tested on: TRPC4 beta (transient receptor potential cation channel C4), mouse; assay: potentiation of DAMGO EC20 TRPC4 response – cell-based, Fluo-4, HEK293 TRPC4beta/mu-opioid, confirmation (AID 2555;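 active = primary screen hit whose calcium fluorescence ratio, in both repeats, exceeds the weak agonist control mean by 3 SD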); details: DAMGO EC20, Fluo-4 calcium flux, at 10 µM; stronger effect = higher value
# [5] = target: Short transient receptor potential channel 4 (Mus musculus) (UniProt Q9QUQ5); assay: blockers of DAMGO-evoked TRPC4 calcium flux – cell-based, Fluo4, HEK293 TRPC4beta/mu-opioid, confirmation (AID 2636;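 active = calcium signal cut by more than 3 SD below the full-agonist control yet still positive, in both repeats and the earlier primary screen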); details: at 10 µM; stronger effect = higher value
# [6] = target: Short transient receptor potential channel 4 (Mus musculus) (UniProt Q9QUQ5); assay: blockers of DAMGO-evoked TRPC4 calcium flux – cell-based, second round, Fluo4, HEK293 TRPC4beta/mu-opioid, 1 µM, confirmation (AID 2637;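 active = calcium signal ratio cut to more than 3 SD under the fully stimulated control mean yet still positive, in both repeats and the primary screen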;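 for inhibition: percent of integrated ratio relative to wells lacking test compound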); details: at 1 µM; stronger effect = higher value
# [7] = target: Short transient receptor potential channel 4 (Mus musculus) (UniProt Q9QUQ5); assay: calcium entry via TRPC4 opening agents – cell-based, HEK293 TRPC4/mu-opioid, Fluo-4 calcium, dose response (AID 434937;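 active = primary screen activator hit with a dose response curve and TRPC4 channel activation at any tested dose; inactive = no activation, no dose response, or not a primary hit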)
# [8] = target: Short transient receptor potential channel 4 (Mus musculus) (UniProt Q9QUQ5); assay: potentiation of DAMGO-evoked TRPC4 calcium signal – cell-based, HEK293 TRPC4/mu-opioid, Fluo-4 calcium, EC20 DAMGO, dose response (AID 434941);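 note: calcium entry triggered by an EC20 dose of DAMGO at the co-expressed mu-opioid receptor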
# [9] = target: Short transient receptor potential channel 6 (Mus musculus) (UniProt Q61143); assay: TRPC6 blockade by TRPC4 inhibitor hits – cell-based, HEK293, membrane potential dye, duplicate, selectivity assay for TRPC4 inhibitor project, confirmation (AID 434948;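 active = active in primary screen and both duplicates, each dropping signal beyond three positive-control SD with fluorescence still positive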); details: HEK293 TRPC6, membrane potential dye fluorescence, at 10 µM, stimulated with maximal-effect acetylcholine; stronger effect = higher value
# [10] = target: Short transient receptor potential channel 6 (Mus musculus) (UniProt Q61143); assay: TRPC6 opening by TRPC4 activator hits – cell-based, HEK293, membrane potential dye, duplicate, selectivity assay for TRPC4 activator project, confirmation (AID 434950;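 active = membrane potential signal rise above negative control mean plus 3 SD in both duplicates, also active in the earlier TRPC4 screen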); details: HEK293 TRPC6, membrane potential fluorescence, at 10 µM; activation: stronger effect = higher value; outcome: activation
# [11] = target: Short transient receptor potential channel 6 (Mus musculus) (UniProt Q61143); assay: positive modulators of mouse TRPC6 channel – HEK293 cells, membrane potential dye, duplicate, selectivity assay for TRPC4 potentiator project, confirmation (AID 434952;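 active = compound raising the membrane signal above positive-control mean plus 3 SD in both repeats, and a primary screen hit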); details: HEK293 TRPC6, membrane potential dye fluorescence, at 10 µM, maximal acetylcholine added after compound; stronger effect = higher value
# [12] = target: Short transient receptor potential channel 4 (Mus musculus) (UniProt Q9QUQ5); assay: calcium flux activators in TRPC4/5HT1a cells, counter-screen for TRPC4 activator project, cell-based, second counter screen, HEK293 TRPC4/5HT1a, Fluo-4 (AID 434977;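 active = calcium signal rise above buffer-control mean plus 5 SD in both duplicates, and also a hit in the primary screen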); details: Fluo-4 calcium flux, at 10 µM; stronger effect = higher value
# [13] = serotonin-gated TRPC4 signal block – cell-based, second counter screen, HEK293 TRPC4/5HT1a, Fluo-4, counter-screen for TRPC4 inhibitor project, confirmation (AID 434978;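 active = primary screen active whose calcium signal fell more than 3 SD beyond the full-serotonin control mean in both duplicate plates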;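 for outcome: serotonin given first at submaximal then at maximal dose after compound preincubation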); details: Fluo-4 calcium flux, at 10 µM, serotonin added to trigger calcium flux; stronger effect = higher value
# [14] = tested on: TRPC4 (mouse), co-expressed with 5HT1a in HEK293; assay: enhancement of serotonin-evoked TRPC4 response – cell-based, second counter screen, HEK293 TRPC4/5HT1a, Fluo-4, counter-screen for TRPC4 potentiator project, confirmation (AID 434979;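 active = signal rise over 3 SD above mean of control wells given weak agonist, in both repeats and first screen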); details: Fluo-4 calcium flux, at 10 µM, serotonin added at its EC20 dose; stronger effect = higher value
# [15] = nonspecific calcium rise without TRPC4 – cell-based, HEK293 mu-opioid receptor line, counter-screen for TRPC4 activator project, confirmation (AID 449723;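 active = hit in primary screen, with calcium signal over 5 SD above buffer well mean in both duplicates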;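 note: counter screen cells carry the mu-opioid receptor alone and lack TRPC4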); details: HEK293 mu-opioid cells, Fluo-4 calcium fluorescence, at 10 µM; stronger effect = higher value
# [16] = nonspecific potentiation of DAMGO calcium response – cell-based, HEK293 mu-opioid receptor line, counter-screen for TRPC4 allosteric potentiator project, confirmation (AID 449724;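 active = calcium signal rise more than 3 SD above the low-dose agonist control mean, in both duplicate plates and the primary screen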); details: HEK293 mu-opioid receptor cells, Fluo-4 calcium flux, at 10 µM, compound added before EC20 DAMGO stimulus; stronger effect = higher value
# Sequence of Short transient receptor potential channel 6 (Mus musculus) (Q61143 whole entry, looked up): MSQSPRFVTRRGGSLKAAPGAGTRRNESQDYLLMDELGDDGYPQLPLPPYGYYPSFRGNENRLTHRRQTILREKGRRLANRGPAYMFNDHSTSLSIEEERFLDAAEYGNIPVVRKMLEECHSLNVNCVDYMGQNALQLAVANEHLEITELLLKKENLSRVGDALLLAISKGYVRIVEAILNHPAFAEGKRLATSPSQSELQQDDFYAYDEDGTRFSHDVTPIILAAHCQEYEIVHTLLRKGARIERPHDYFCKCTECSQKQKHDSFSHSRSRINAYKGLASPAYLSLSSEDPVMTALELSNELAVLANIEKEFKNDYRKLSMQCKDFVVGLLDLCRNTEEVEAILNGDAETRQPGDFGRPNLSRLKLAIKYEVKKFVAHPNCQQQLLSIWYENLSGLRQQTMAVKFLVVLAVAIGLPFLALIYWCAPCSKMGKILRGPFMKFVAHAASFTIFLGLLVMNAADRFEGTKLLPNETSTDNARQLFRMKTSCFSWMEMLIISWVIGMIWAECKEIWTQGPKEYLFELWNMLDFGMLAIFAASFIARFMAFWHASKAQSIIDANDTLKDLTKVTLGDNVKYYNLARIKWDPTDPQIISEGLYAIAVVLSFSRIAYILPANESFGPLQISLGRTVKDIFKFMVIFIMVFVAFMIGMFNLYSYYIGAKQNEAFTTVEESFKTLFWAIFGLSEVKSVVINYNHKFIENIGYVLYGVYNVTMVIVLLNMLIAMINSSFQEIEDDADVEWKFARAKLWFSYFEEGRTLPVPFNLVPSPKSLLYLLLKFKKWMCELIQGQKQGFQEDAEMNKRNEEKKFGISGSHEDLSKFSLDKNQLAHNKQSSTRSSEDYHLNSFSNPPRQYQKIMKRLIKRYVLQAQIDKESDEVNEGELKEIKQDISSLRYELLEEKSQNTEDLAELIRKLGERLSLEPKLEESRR
# Sequence of Short transient receptor potential channel 4 (Mus musculus) (Q9QUQ5 whole entry, looked up): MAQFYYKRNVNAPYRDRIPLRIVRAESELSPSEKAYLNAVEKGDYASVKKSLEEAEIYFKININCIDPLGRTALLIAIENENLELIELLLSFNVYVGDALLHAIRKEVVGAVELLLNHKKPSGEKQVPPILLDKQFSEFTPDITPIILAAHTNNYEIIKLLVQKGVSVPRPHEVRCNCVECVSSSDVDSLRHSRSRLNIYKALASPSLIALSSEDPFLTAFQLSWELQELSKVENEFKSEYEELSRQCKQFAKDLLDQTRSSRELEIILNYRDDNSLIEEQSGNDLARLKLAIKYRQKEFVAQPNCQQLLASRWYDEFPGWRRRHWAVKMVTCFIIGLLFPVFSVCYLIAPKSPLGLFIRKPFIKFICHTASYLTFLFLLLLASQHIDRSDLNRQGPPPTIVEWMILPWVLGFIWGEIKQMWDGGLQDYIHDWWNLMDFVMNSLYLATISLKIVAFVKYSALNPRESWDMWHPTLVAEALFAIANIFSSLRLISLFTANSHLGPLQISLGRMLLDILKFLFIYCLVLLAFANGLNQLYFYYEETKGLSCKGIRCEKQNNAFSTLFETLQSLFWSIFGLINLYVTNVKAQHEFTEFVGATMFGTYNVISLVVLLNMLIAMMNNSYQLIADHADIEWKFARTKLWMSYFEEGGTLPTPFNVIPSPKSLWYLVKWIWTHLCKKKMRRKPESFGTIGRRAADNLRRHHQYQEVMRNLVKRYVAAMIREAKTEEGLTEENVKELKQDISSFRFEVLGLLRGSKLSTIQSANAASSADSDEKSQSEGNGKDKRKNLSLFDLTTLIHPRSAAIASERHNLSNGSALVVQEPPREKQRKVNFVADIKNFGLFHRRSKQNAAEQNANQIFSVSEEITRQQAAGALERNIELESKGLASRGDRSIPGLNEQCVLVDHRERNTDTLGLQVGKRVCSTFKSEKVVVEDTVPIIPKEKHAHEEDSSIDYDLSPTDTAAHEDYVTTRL
SMILES,outcome [1],outcome [2],outcome [3],outcome [4],inhibition [5],outcome [6],outcome [7],outcome [8],outcome [9],outcome [10],outcome [11],outcome [12],outcome [13],outcome [14],outcome [15],outcome [16],inhibition [6],inhibition [13],inhibition [9],potentiation [4]
Cc1cc(Cl)c2oc(C(=O)N(C)Cc3nccn3C)c(C)c2c1,inactive,inactive,inactive,inactive,84% (active),inactive,inactive,inactive,inactive,inactive,inactive,inactive,inactive,inactive,inactive,inactive,–,–,–,–
CCc1c(C(=O)N2CCCN(C)CC2)csc1C,inactive,inactive,inactive,inactive,63% (active),–,inactive,inactive,inactive,inactive,inactive,inactive,inactive,inactive,inactive,inactive,44% (active),–,–,–
CC1(C)CC(NC(=O)c2cc(COc3cccc(C(F)(F)F)c3)on2)CCO1 (stereo not given),inactive,inactive,inactive,inactive,90% (active),inactive,inactive,inactive,inactive,inactive,inactive,inactive,–,inactive,inactive,inactive,–,25.2% (active),–,–
Cc1ccccc1Cn1c(=N)n(CC(O)c2ccco2)c2ccccc21 (stereo not given),inactive,inactive,inactive,inactive,89% (active),–,inactive,inactive,inactive,inactive,inactive,inactive,–,inactive,inactive,inactive,58% (active),33.6% (active),–,–
Cc1ccc2c(c1)N(C(=O)CCC(=O)Nc1ccccc1Br)CC(C)O2 (stereo not given),inactive,inactive,inactive,inactive,90% (active),–,inactive,inactive,inactive,inactive,inactive,inactive,–,inactive,inactive,inactive,46% (active),31.8% (active),–,–
CC(=O)Nc1ccc(S(=O)(=O)Nc2nc3ccc(C)cc3s2)cc1,inactive,inactive,inactive,inactive,65% (active),inactive,inactive,inactive,inactive,inactive,inactive,inactive,inactive,inactive,inactive,inactive,–,–,–,–
Cc1cc(C(=O)N/N=C\c2cc(C(C)(C)C)ccc2O)n[nH]1,inactive,inactive,inactive,inactive,84% (active),inactive,inactive,inactive,inactive,inactive,inactive,inactive,–,inactive,inactive,inactive,–,24.2% (active),–,–
CN(C(=O)CSc1nc(-c2ccc(C(C)(C)C)cc2)c(C#N)c(=O)[nH]1)C1CCCCC1,inactive,inactive,inactive,inactive,97% (active),inactive,inactive,inactive,inactive,inactive,inactive,inactive,–,inactive,inactive,inactive,–,4.92% (active),–,–
CCOc1ccc(Cl)cc1/C=N/O,inactive,inactive,inactive,inactive,86% (active),inactive,inactive,inactive,–,inactive,inactive,inactive,–,inactive,inactive,inactive,–,39.8% (active),2% (active),–
Cc1nn(C(=O)c2cccc([N+](=O)[O-])c2)c(C)c1Sc1ccccc1,inactive,inactive,inactive,inactive,88% (active),inactive,inactive,inactive,inactive,inactive,inactive,inactive,–,inactive,inactive,inactive,–,32.5% (active),–,–
N#Cc1c(-c2cccs2)nc(SCc2ccc(Cl)cc2)[nH]c1=O,inactive,inactive,inactive,–,99% (active),–,inactive,inactive,inactive,inactive,inactive,inactive,–,inactive,inactive,inactive,40% (active),11.9% (active),–,15% (active)
Cc1ccc(OCc2cc(C(=O)N(C)CCc3nc4ccccc4[nH]3)no2)cc1C,inactive,inactive,inactive,inactive,69% (active),inactive,inactive,inactive,inactive,inactive,inactive,inactive,inactive,inactive,inactive,inactive,–,–,–,–
Cc1cc(NCc2ccccc2)nc(N2CCOCC2)n1,inactive,inactive,inactive,inactive,95% (active),–,inactive,inactive,inactive,inactive,inactive,inactive,–,inactive,inactive,inactive,40% (active),26.5% (active),–,–
OCc1ccccc1CNCc1ccccc1,inactive,inactive,inactive,inactive,95% (active),–,inactive,inactive,inactive,inactive,inactive,inactive,–,inactive,inactive,inactive,52% (active),18.7% (active),–,–
COC(=O)C1=C(C)N(Cc2ccccc2)C(=S)N[C@H]1c1ccccc1,inactive,inactive,inactive,inactive,73% (active),inactive,inactive,inactive,inactive,inactive,inactive,inactive,–,inactive,inactive,inactive,–,25.6% (active),–,–
